Activity calls are given as the source filed them. Entries that show only a call come without a potency. Calls follow the shape of the full dose curve.

A short description of this assay: Normal 2 Cell Viability Secondary Assay for qHTS Assay for Epigenetic Modulators. The following applies: Normal 2 bronchial epithelial viability, MTS, 4 days. The text has this: NIH Molecular Libraries Screening Centers Network [MLSCN] NIH Chemical Genomics Center [NCGC] MLSCN Grant: 1 X01 MH079860-01 Assay Provider: Elisabeth D. Martinez, University of Texas SW Medical Center NCGC Assay Overview: This secondary assay characterizes selected actives identified in the qHTS of the Locus Derepression (LDR) assay (PubChem AID 597). The LDR assay detects the derepression of a GFP reporter that is stably integrated in a region of the genome of murine c127i mammary cells that is presumably silenced. Compounds that cause derepression of the locus to express GFP are identified by enumerating GFP positive cells using a laser-scanning microplate cytometer. Selected LDR actives were assayed for killing of Normal 2, a patient-derived normal bronchial epithelial line matched to NSCLC 2, a nonsmall cell lung carcinoma line from the same patient. The Normal 2 line assays the cytoxicity of test compounds on normal lung cells. Normal 2 cell viability was measured using Cell Titer 96 AQueous One (Promega), an assay which detects the ability of metabolically active cells to reduce a tetrazolium salt substrate (MTS), into a soluble formazan product that can be measured by colorimetry.
NCGC Assay Protocol Summary Normal 2 cells were plated in 96-well flat bottom tissue culture dishes (Corning) and grown overnight at 37 C and 5% CO2, then treated with compounds, incubated 4 days, and assayed for viability using the Cell Titer 96 AQueous One kit (Promega) according to the manufacturer's protocol. Absorbance at 490 nm and 650 nm (reference) was measured by a Spectra Max (Molecular Devices). Data were normalized to the untreated control (100% viability). Each cell line was tested in one or two independent assays, each containing 4 or 8 replicates. For further details, see R.L. Johnson, W. Huang, A. Jadhav, C.P. Austin, J. Inglese, E.D. Martinez, A Quantitative High-Throughput Screen Identifies Potential Epigenetic Modulators of Gene Expression, Analytical Biochemistry (2007), doi: 10.1016/j.ab.2007.12.028
A general note: In qHTS, concentration-response curves come from the screen itself.
Turning to `CC(/C=C/C(=O)NO)=C\[C@@H](C)C(=O)c1ccc(N(C)C)cc1`, the result was inactive.

As to `O=C(CSc1cccc2cccnc12)N1CCCC1`, the outcome was inactive.

`O=Nc1ccc(O)c2ncccc12`: the Potency was 9 µM (active).

As to `CC(C)C(=O)NC(c1ccco1)c1cc([N+](=O)[O-])c2cccnc2c1O` (stereo not drawn), the Potency is 2 µM (active).

On to `O=C(CSc1cccc2cccnc12)NCc1ccccc1`, for which the call was inactive.

For `CC(C)C(=O)NC(c1ccc(N(C)C)cc1)c1ccc2cccnc2c1O` (stereo not drawn), the Potency was 5 µM (active).

Consider `CN1C(=S)SC(c2ccccc2)N(C)C1c1ccccc1` (stereo not drawn), for which the result was inactive.

Turning to `CC(C)C(=O)NC(c1ccco1)c1ccc2cccnc2c1O` (stereo not drawn), the Potency is 10 µM (active).
